Compound activity deposited in PubChem by NMMLSC.
Cdc42 wt GTP – modulators (inhibitors or activators) of GTP binding to human Cdc42 wildtype | P60953 | GST-Cdc42 beads, Bodipy-GTP binding, flow cytometry; actives lie on both sides | percent activity (GTP binding), % at 10 µM | hit rate 0.2% among 190,000;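 active = percent activity GTP binding at least 20 points away from the 100% baseline, either down as inhibitor or up as activator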;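 note: median bead fluorescence of bound Bodipy-FL-GTP at 100 nM; 0% = excess unlabeled GTP control and 100% = no compound control; below 100% means less GTP binding so inhibitor and above means activator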
Target sequence (P60953 whole entry, looked up): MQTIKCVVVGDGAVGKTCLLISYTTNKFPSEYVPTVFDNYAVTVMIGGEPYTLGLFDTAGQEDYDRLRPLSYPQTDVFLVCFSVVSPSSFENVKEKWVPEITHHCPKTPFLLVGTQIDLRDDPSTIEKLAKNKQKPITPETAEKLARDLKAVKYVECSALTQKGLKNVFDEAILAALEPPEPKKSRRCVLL
Rab2 wt GTP – changes GTP binding to wildtype dog Rab2A, up or down. GST-Rab2 wt beads, Bodipy-GTP binding, flow cytometry. GTP binding activity, % at 10 µM. hit rate 0.19% among 190,000. AID 760;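 active = GTP binding activity at least 20 points away from 100%, either lowered or raised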;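 note: 0% = beads with excess unlabeled GTP and 100% = no-compound control corrected for plate trend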
Rac1 mut GTP – alters GTP binding to activated mutant human Rac1. GST-Rac1 activated beads, fluorescent GTP binding, flow cytometry; actives lie on both sides; 100% means binding = to untreated wells. hit rate 0.11% among 190,000. P63000. percent activity (GTP binding), % at 10 µM;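 active = GTP binding at least 20 percentage points away from the 100% baseline, in either direction, so actives lie on both sides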
HRas wt GTP – human HRas wildtype GTP binding, change in either direction. GST-Ras wt beads, Bodipy-FL-GTP binding, flow cytometry; actives lie on both sides. GTP binding activity, % at 10 µM. hit rate 0.14% among 190,000. AID 759;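 active = GTP binding activity at least 20% away from the 100% baseline, either lowered as inhibitor or raised as activator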;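 note: 0% = unlabeled GTP competition control and 100% = no-compound control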
Target sequence (P01112 whole entry, looked up): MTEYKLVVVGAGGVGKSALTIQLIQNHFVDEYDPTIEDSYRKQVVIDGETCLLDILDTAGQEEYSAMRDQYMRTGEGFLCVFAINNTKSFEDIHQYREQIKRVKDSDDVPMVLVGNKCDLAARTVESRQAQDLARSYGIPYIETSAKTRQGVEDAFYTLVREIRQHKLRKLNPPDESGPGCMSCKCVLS
Rab7 wt modul – alters GTP binding to wildtype dog Rab7. AID 758. hit rate 0.055% among 190,000. GST-Rab7 beads, fluorescent GTP binding, flow cytometry; actives lie on both sides; untreated = 100%, excess cold GTP = 0%. GTP binding activity (percent of control), % at 10 µM;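 active = fluorescent GTP binding to Rab7 beads changed by at least 20 points from the 100% baseline, either direction, mostly lower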;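 note: median green fluorescence of bound Bodipy-FL-GTP per Rab7 bead population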
Rac1 wt modul – modulators of human Rac1 wildtype GTP binding | P63000 | GST-Rac1 beads, fluorescent GTP binding, flow cytometry; actives lie on both sides; 0 = cold GTP competed, 100 = untreated | GTP binding activity (% of control), % at 10 µM | hit rate 0.27% among 190,000 | AID 757;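 active = GTP binding activity at least 20 points away from the 100% control level, either lower or higher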
* marks the source's active call; other numbers are inactive results; [ ] = another dose, or the depositor's remark. Compounds with a hit are over-represented: about 0.4% of the library has one in this group of screens.

What do the screens show for `O=[N+]([O-])c1cc(-c2nc(-c3ccncc3)no2)cc([N+](=O)[O-])c1`?
Cdc42 wt GTP: 104.0; Rab2 wt GTP: 103.0; Rac1 mut GTP: 102.0; HRas wt GTP: 101.0; Rab7 wt modul: 100.0; Rac1 wt modul: 104.0

Results for C/C(=N\NC(=O)c1ccc(Cl)c(S(=O)(=O)Nc2ccccc2Cl)c1)c1ccncc1 ?
Cdc42 wt GTP: 86.0; Rab2 wt GTP: 86.0; Rac1 mut GTP: 87.0; HRas wt GTP: 87.0; Rab7 wt modul: 91.0; Rac1 wt modul: 73.0*

Results for C=CCNC(=S)N/N=C/c1ccc(OCc2ccccc2Cl)cc1 ?
Cdc42 wt GTP: 104.0; Rab2 wt GTP: 101.0; Rac1 mut GTP: 101.0; HRas wt GTP: 101.0; Rab7 wt modul: 98.0; Rac1 wt modul: 108.0

How did CCOc1ccc(/C(CC)=N/NC(=O)C2(C)CC2(Br)Br)cc1 (configuration not stated) do in these assays?
Cdc42 wt GTP: 102.0; Rab2 wt GTP: 100.0; Rac1 mut GTP: 100.0; HRas wt GTP: 101.0; Rab7 wt modul: 98.0; Rac1 wt modul: 105.0

How did CCOC(=O)COc1ccc(C(=O)CC)cc1OC do in these assays?
Cdc42 wt GTP: 96.0; Rab2 wt GTP: 100.0; Rac1 mut GTP: 97.0; HRas wt GTP: 99.0; Rab7 wt modul: 104.0; Rac1 wt modul: 99.0

What do the screens show for `Cc1cc(NS(=O)(=O)c2ccccc2)c(C)c(Cl)c1O`?
Cdc42 wt GTP: 106.0; Rab2 wt GTP: 101.0; Rac1 mut GTP: 103.0; HRas wt GTP: 101.0; Rab7 wt modul: 98.0; Rac1 wt modul: 105.0

How did CCCCN(C)C(=S)Nc1ccc(Oc2ccccc2)cc1 do in these assays?
Cdc42 wt GTP: 97.0; Rab2 wt GTP: 103.0; Rac1 mut GTP: 100.0; HRas wt GTP: 100.0; Rab7 wt modul: 103.0; Rac1 wt modul: 104.0

How did COc1cc(N=c2oc3c(C)ncc(CO)c3cc2C(N)=O)cc(OC)c1OC do in these assays?
Cdc42 wt GTP: 68.0*; Rab2 wt GTP: 67.0*; Rac1 mut GTP: 83.0; HRas wt GTP: 68.0*; Rab7 wt modul: 91.0; Rac1 wt modul: 64.0*

What do the screens show for `Cc1ccc(NC(=O)C(C)NS(=O)(=O)c2ccc(F)cc2)cc1C` (configuration not stated)?
Cdc42 wt GTP: 104.0; Rab2 wt GTP: 105.0; Rac1 mut GTP: 101.0; HRas wt GTP: 103.0; Rab7 wt modul: 111.0; Rac1 wt modul: 113.0

How did COc1ccc(-n2cccc2/C=C2/NC(=O)N(c3cccc(Cl)c3)C2=O)cc1 do in these assays?
Cdc42 wt GTP: 101.0; Rab2 wt GTP: 100.0; Rac1 mut GTP: 100.0; HRas wt GTP: 100.0; Rab7 wt modul: 104.0; Rac1 wt modul: 102.0

What do the screens show for `N#C/C(=C/c1ccc(O)c([N+](=O)[O-])c1)C(=O)Nc1ccccc1`?
Cdc42 wt GTP: 79.0*; Rab2 wt GTP: 84.0; Rac1 mut GTP: 87.0; HRas wt GTP: 86.0; Rab7 wt modul: 102.0; Rac1 wt modul: 77.0*

How did COc1cc([N+](=O)[O-])cc(/C=N/NC(=O)c2ccc(NC(=O)c3ccc(C)cc3)cc2)c1O do in these assays?
Cdc42 wt GTP: 83.0; Rab2 wt GTP: 78.0*; Rac1 mut GTP: 80.0; HRas wt GTP: 80.0; Rab7 wt modul: 83.0; Rac1 wt modul: 81.0

Results for COc1ccccc1CNC(=O)c1c(N)n(CCCN2CCOCC2)c2nc3ccccc3nc12 ?
Cdc42 wt GTP: 80.0; Rab2 wt GTP: 82.0; Rac1 mut GTP: 86.0; HRas wt GTP: 84.0; Rab7 wt modul: 87.0; Rac1 wt modul: 78.0*

Results for Cc1ccc(S(=O)(=O)/N=C(\N)Nc2nc(C)c3ccccc3n2)cc1 ?
Cdc42 wt GTP: 92.0; Rab2 wt GTP: 94.0; Rac1 mut GTP: 98.0; HRas wt GTP: 96.0; Rab7 wt modul: 100.0; Rac1 wt modul: 95.0

How did O=C(COC(=O)c1ccc2c(c1[N+](=O)[O-])C(=O)c1ccccc1C2=O)NC1CC1 do in these assays?
Cdc42 wt GTP: 73.0*; Rab2 wt GTP: 73.0*; Rac1 mut GTP: 83.0; HRas wt GTP: 76.0*; Rab7 wt modul: 91.0; Rac1 wt modul: 70.0*

Results for C=C(C)COc1ccc(-c2n[nH]c(C)c2-c2ccc(Br)cc2)c(O)c1 ?
Cdc42 wt GTP: 84.0; Rab2 wt GTP: 94.0; Rac1 mut GTP: 92.0; HRas wt GTP: 88.0; Rab7 wt modul: 95.0; Rac1 wt modul: 79.0*

Results for O=C(O)c1cccc(-n2cccc2/C=C2/NC(=O)N(c3ccc(Cl)cc3)C2=O)c1 ?
Cdc42 wt GTP: 72.0*; Rab2 wt GTP: 75.0*; Rac1 mut GTP: 76.0*; HRas wt GTP: 82.0; Rab7 wt modul: 88.0; Rac1 wt modul: 67.0*

How did COc1cccc(-n2nnnc2S(C)(=O)=O)c1 do in these assays?
Cdc42 wt GTP: 72.0*; Rab2 wt GTP: 85.0; Rac1 mut GTP: 70.0*; HRas wt GTP: 90.0; Rab7 wt modul: 92.0; Rac1 wt modul: 85.0

What do the screens show for `Cc1ccc(-n2c(=O)[nH]c3c(oc4ccccc43)c2=O)cc1`?
Cdc42 wt GTP: 114.0; Rab2 wt GTP: 117.0; Rac1 mut GTP: 107.0; HRas wt GTP: 112.0; Rab7 wt modul: 106.0; Rac1 wt modul: 135.0*[activator]

Results for COc1ccc(-c2cc(C(F)(F)F)c3c(n2)sc2c(O)cc(=O)[nH]c23)c(OC)c1 ?
Cdc42 wt GTP: 89.0; Rab2 wt GTP: 78.0*; Rac1 mut GTP: 89.0; HRas wt GTP: 80.0; Rab7 wt modul: 93.0; Rac1 wt modul: 80.0

How did Cc1cccc(-n2nc(CC#N)c(C#N)c2N)c1 do in these assays?
Cdc42 wt GTP: 82.0; Rab2 wt GTP: 78.0*; Rac1 mut GTP: 91.0; HRas wt GTP: 82.0; Rab7 wt modul: 90.0; Rac1 wt modul: 82.0

Results for CCOC(=O)CNC1CC(=O)N(c2cccc(Cl)c2)C1=O (configuration not stated) ?
Cdc42 wt GTP: 103.0; Rab2 wt GTP: 103.0; Rac1 mut GTP: 100.0; HRas wt GTP: 102.0; Rab7 wt modul: 104.0; Rac1 wt modul: 107.0

What do the screens show for `Cc1cc(C)nc(SCNC(=O)c2ccc(Cl)cc2)n1`?
Cdc42 wt GTP: 99.0; Rab2 wt GTP: 100.0; Rac1 mut GTP: 99.0; HRas wt GTP: 98.0; Rab7 wt modul: 99.0; Rac1 wt modul: 103.0

Results for COC(=O)c1ccc(COc2ccccc2/C=N/Nc2cccc(C(=O)O)c2)cc1 ?
Cdc42 wt GTP: 124.0*[activator]; Rab2 wt GTP: 128.0*[activator]; Rac1 mut GTP: 128.0*[activator]; HRas wt GTP: 121.0*[activator]; Rab7 wt modul: 126.0*[activator]; Rac1 wt modul: 141.0*[activator]

Results for CC(C)Cn1c(N)c(S(=O)(=O)c2cccs2)c2nc3ccccc3nc21 ?
Cdc42 wt GTP: 101.0; Rab2 wt GTP: 100.0; Rac1 mut GTP: 99.0; HRas wt GTP: 100.0; Rab7 wt modul: 99.0; Rac1 wt modul: 100.0
